From PubChem
BAZ2B block: inhibitors of human BAZ2B bromodomain | Q9UIF8 | AlphaScreen BAZ2B-H3K14Ac peptide displacement | Potency, µM (top dose mostly 114 µM), inactives show at the highest dose activity change, negative = inhibition, hits mostly inhibitors | actives 4.4% (n = 360,000); also: % is scaled to controls: 0 for no effect and ±100 for the full control effect; nearly all actives have a fitted effect of over 60% in size
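BAZ2B 50 nM plus b-H3(5-23)K14Ac 50 nM, PBS pH 7.4/0.01% Tween-20, 30 min RT; compound added (max 110 uM), 30 min RT; streptavidin donor/Ni-chelate acceptor beads 10 ug/mL final, 20 min dark; AlphaScreen read.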
ALOX12 inh: ALOX12 (human) lipoxygenase inhibition; actives 1.1% (n = 580,000); P18054; Potency, µM (top dose mostly 108 µM), inactives show at the highest dose activity change, negative = inhibition, hits mostly inhibitors; purified 12hLO, xylenol orange hydroperoxide absorbance; also: % is scaled to controls: 0 for no effect and ±100 for the full control effect
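Purified human 12hLO at 150 nM in 25 mM Hepes, 0.01% Triton X-100, pH 7.0, preincubated 15 min at room temperature with compound. Reaction started with 40 uM arachidonic acid, 30 min at room temperature. Hydroperoxide measured by Fe-xylenol orange, 573/405 nm absorbance ratio.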
JMJD2A Tudor: JMJD2A Tudor domain (human) inhibition | O75164 | AlphaScreen JMJD2A-Tudor / H3K4me3 peptide binding | Potency, µM (doses to about 114 µM), for inactives: top-dose activity change, negative = inhibition, hits mostly inhibitors | actives 4.4% (n = 390,000); also: % is scaled to controls: 0 for no effect and ±100 for the full control effect; nearly all actives have a fitted effect of over 50% in size
G9a inh: G9a (human) methyltransferase inhibition; Q96KQ7; G9a H3K9 monomethylation, AlphaScreen, 2 h; Potency, µM (titrated, usually from 102 µM), for inactives: top-dose activity, negative = inhibition, most hits filed as inhibitors; actives 8.8% (n = 350,000); AID 504332; also: % is scaled to controls: 0 for no effect and ±100 for the full control effect; nearly all actives have a fitted effect of over 75% in size
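Step 1: enzyme (final 20 nM) with compound, 15 min RT. Step 2: substrate peptide 500 nM and SAM 20 uM, 2 h RT. Step 3: anti-H3K9me1 antibody and AlphaScreen beads, 10 min, then plate read.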
PLK1 PBD block: blocks phosphopeptide binding to human PLK1 polo-box domain. P53350. actives 2.8% (n = 360,000). Plk1 PBD binding of FITC phosphopeptide, fluorescence polarization. Potency, µM, without a hit: max response, negative = inhibition, actives largely listed as inhibitors; also: series mostly up to about 57 µM; % is scaled to controls: 0 for no effect and ±100 for the full control effect; nearly all actives have a fitted effect of over 65% in size
HP1b binding inh: HP1-beta chromodomain-methylated histone interaction inhibition; actives 0.56% (n = 390,000); P83916; Potency, µM (top dose mostly 114 µM), for the others: at the top dose activity change, negative = inhibition, hits mostly inhibitors; AlphaScreen HP1-beta / biotin-H3K9me3 peptide binding; AID 540317; also: nearly all actives have a fitted effect of over 70% in size
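AlphaScreen: HP1-beta (50 nM) preformed 30 min with biotin-H3(1-18)K9me3 peptide (50 nM) in PBS pH 7.4, 0.01% Tween-20. Compound added for 30 min at RT, then streptavidin donor/nickel chelate acceptor beads (10 ug/mL) for 30 min.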
Starred values were filed as active, the others as inactive; ? = inconclusive; . = no result given; ! = not confirmed by another sample; [ ] = dose if it differs, or a comment. Most compounds without a hit are left out; they make up all but 9% or so of the library. Calls follow the shape of the dose curve; as a rule, active = well fitted curve in the direction sought with a large enough effect; inconclusive = small, poorly fitted or top-dose-only effect, or another doubt; inactive = no such curve, though single readings can be large; an effect the other way counts as inactive or inconclusive. Potency is read from the fitted curve at half-maximal effect.

SMILES	BAZ2B block	ALOX12 inh	JMJD2A Tudor	G9a inh	PLK1 PBD block	HP1b binding inh
NS(=O)(=O)c1ccc(NN=C2CCN(Cc3ccccc3)CC2)c([N+](=O)[O-])c1	7.8%	-27.5%	-24.8%	44.7µM*	3.0%	4.7%
O=C(Cc1cn2ccsc2n1)Nc1cccc(S(=O)(=O)N2CCCC2)c1	.	-13.4%	.	.	.	.
N#Cc1c(C(F)(F)F)cc(-c2cccs2)nc1SCC(=O)Nc1ccc(Cl)cc1	6.2%	-13.0%	-2.4%	-6.0%[59 µM]	.	29.7%
Cc1noc(C)c1NC(=O)N(C)C[C@@H]1Oc2ccc(NC(=O)CCC(F)(F)F)cc2CC(=O)N([C@@H](C)CO)C[C@@H]1C	.	-72.3%	1.4%	.	-13.0%	25.1%
CN(C)CC/C=C1/c2ccccc2Sc2c(O)cc(Cl)cc21	?	25.1%	?	25.1µM*	-7.0%	-22.1%
Cc1csc(NC(=O)C2C3C=CC(O3)C2C(=O)O)n1 (stereo unspecified)	-30.0%	-11.6%	25.1µM*	?	-1.1%	10.5%
O=C1CCCC/C1=N\Nc1ccc(OCc2ccccc2)cc1	-23.1%	?	-28.9%	39.8µM*	-7.6%	-6.1%
O=C(c1cnn2c1NC(c1ccc(Br)cc1)CC2C(F)(F)F)N1CCN(C23CC4CC(CC(C4)C2)C3)CC1 (stereo unspecified)	-29.6%	?	-19.4%	28.2µM*	-2.2%	10.1%
N#Cc1nc(COc2ccc(Br)cc2)oc1NCCN1CCOCC1	?	3.4%	-26.8%	50.1µM*	-2.3%	13.1%
S=C(NC1CCCCC1)c1ccc2c(c1)OCO2	-12.4%	?	-31.0%	?	18.9µM*	-29.6%
CCN(CC)CCCNc1ccc2ncn3c4ccc(O)cc4c(=O)c1c23	.	?	-25.0%	.	10.6µM*	-6.2%
C#CCOCCOCCOCCNc1nc(N2CCN(C(=O)[C@H]([C@@H](C)CC)n3cc([C@@H](N)CC(C)C)nn3)CC2)nc(N2CCN(C(=O)[C@H](CCCCN)n3cc([C@@H](N)CO)nn3)CC2)n1	79.4µM*	.	79.4µM*	?	-4.6%	30.1%
Nc1nc2c(s1)C(c1ccccc1OCc1ccccc1Cl)CC(=O)N2 (stereo unspecified)	.	0.891µM*	.	.	.	.
CCN1CCN(C(=S)NCC2CCCO2)CC1 (stereo unspecified)	50.1µM*	-29.1%	7.94µM*	39.8µM*	-6.0%	?
O=C(CSc1nnc(-c2ccccc2)c(-c2ccccc2)n1)Nc1ncc(Cl)cc1Cl	?	-23.9%	-12.7%	14.1µM*	-4.5%	8.9%
Cc1ccc(C2C(C#N)=C(N)SC(N)=C2C#N)c(C)c1	2.6%	.	89.1µM*	?	31.5%	49.2%
COC(=O)c1ccc(Oc2ccc(C(C)(C)C)cc2)c([N+](=O)[O-])c1	-32.1%	2.1%	-17.0%	15.7%	-0.8%	27.7%
CCOC1=C/C(=C/c2c(N)n3oc(C)cc3nc2=O)C=CC1=O	2.3%	.	.	-46.0%	.	.
O=C(CCS(=O)(=O)c1ccc(Br)cc1)N1CCN(c2ccc(F)cc2)CC1	56.2µM*	-8.5%	-9.7%	50.1µM*	6.8%	14.1%
COC(=O)c1ccc(OC(=O)CCN2c3ccccc3Sc3ccccc32)cc1	-25.1%	-18.8%	3.8%	-8.0%[59 µM]	-3.2%	60.0%
Fc1ccc(CNC(=S)NCc2ccccc2)cc1	0.9%	?	0.0%	.	7.1%	44.5%
CCN(CC)c1ccc(/C=N/NC(=O)c2ccccn2)cc1	-12.2%	0.0%	-20.0%	10.8%[59 µM]	3.1%	46.0%
COc1cnc(-c2ccccn2)nc1Sc1ccc(Cl)cc1	-6.5%	-6.2%	?	22.9%	-16.2%	24.3%
COc1ccc(-c2csc(NC(=S)NC(=O)c3cccs3)n2)cc1Br	-13.0%	0.0%	-5.2%	4.4%	-0.4%	10.1%
COc1ccccc1NC(=O)Cn1ccc2ccc(Cl)cc21	.	-3.5%	.	.	.	.
SMILES	BAZ2B block	ALOX12 inh	JMJD2A Tudor	G9a inh	PLK1 PBD block	HP1b binding inh
Cc1noc2ncnc(Oc3ccc(Cl)cc3Cl)c12	12.9%	-18.6%	56.2µM*	4.7%	?	11.2%
CN1CCOC2(CCN(Cc3cccc(C#N)c3)CC2)C1=O	.	8.1%[176 µM]	.	.	.	.
S=C(NCc1ccccc1)C(=S)NCc1ccccc1	.	-7.3%	35.5µM*	.	?	?
COc1ccc(CCN2C(=O)c3cccnc3C2=O)cc1OC	79.4µM*	6.3%	-11.7%	-41.6%	-4.1%	13.2%
CCNC(=S)N/N=C/c1ccc(Cl)c(Cl)c1	.	-11.0%	.	.	.	.
O=S(=O)(NCc1ccc(Cl)cc1)c1ccc(-c2cnc(C3CC3)o2)cc1	-13.2%	-20.8%	-5.3%	8.5%[12.7 µM]	.	21.8%
COc1ccc(C(=O)N[C@H]2C[C@@H](Cc3cc(COc4ccccc4)on3)C2(C)C)cc1	.	-27.3%[176 µM]	.	.	.	.
COCC(C)n1c(C)cc(C(=O)COc2ccc(N(C)S(=O)(=O)c3ccc(NC(C)=O)cc3)cc2)c1C (stereo unspecified)	?	16.5%	-31.5%	35.5µM*	-0.8%	-11.6%
CCN1C(=O)[C@H]2[C@@H](c3ccccc3)N3C(=O)N(c4cccc(F)c4)C(=O)[C@@]3(CC(C)C)[C@H]2C1=O	?	.	2.1%	?	-7.7%	27.7%
COCCN(C(=O)Cn1nnc2ccccc21)C(C(=O)NC1CCCCC1)c1ccc(OC)cc1OC (stereo unspecified)	6.6%	-11.3%	-27.7%	-10.6%[59 µM]	-4.2%	-3.4%
CCC(=O)c1ccc2c(c1)N(CCCN(C)C)c1ccccc1S2	.	?	-32.4%	14.1µM*!	-14.9%	4.6%
O=C(COC(=O)C1(c2ccccc2F)CCCC1)N1CCN(C(=O)c2ccco2)CC1	0.7%	6.4%	-2.3%	50.1µM*	-9.2%	-0.1%
COc1cccc(CN2C(=O)NC3(CCCCCC3)C2=O)c1	10.1%	-10.0%	3.4%	6.1%	-2.1%	20.5%
COc1ccc(/C=C2\NC(=S)N(CC3CCCO3)C2=O)c(OC)c1 (stereo unspecified)	-30.2%	-29.1%	-20.3%	39.0%[12.7 µM]	-0.8%	19.7%
COc1ccc(N2CCN(CC(=O)Nc3c(C)cc(C)cc3C)CC2)cc1	-26.2%	?	-26.9%	39.8µM*	-2.8%	5.3%
CCc1nnc(SCc2ccc(F)cc2Cl)c2cc3sccc3n12	-11.8%	-30.5%	-6.2%	-16.1%[59 µM]	.	45.1%
COC(=O)C(NC(=O)CNS(=O)(=O)c1ccc(Br)cc1)c1ccccc1 (stereo unspecified)	0.9%	?	-9.8%[11.4 µM]	-1.2%	26.7µM*	5.0%
